A selection: hits, their analogues and other compounds. The true share with any hit is near 1.1%.
SNCA viab count = reduces viability of HEK-293 SNCA reporter cells. Potency, µM (top dose mostly 57.1 µM), for the others: top-dose activity change, negative = cytotoxicity, actives largely listed as cytotoxic. actives 0.12% (n = 150,000). AID 1671193. HEK-293-SNCA-luc viability, GF-AFC fluorescence, 24 h;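 also: potency is read from the fitted curve at half-maximal effect; 0% = DMSO-treated cells and -100% = medium-only wells without cells; nearly all actives have a fitted effect of over 30% in size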
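HEK-293-SNCA-luc cells (1500/well) plated 24 h, then exposed 24 h to a dilution series; GF-AFC added 30 min at 37C, fluorescence 405/540 nm; normalised to medium-only and DMSO wells, Hill fit.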
GPT2 inh = GPT2 alanine aminotransferase inhibition; Potency, µM (top dose mostly 57.7 µM), for inactives: top-dose activity change, negative = inhibition, most hits filed as inhibitors; actives 0.25% (n = 100,000); Recombinant GPT2, coupled pyruvate oxidase/HRP Amplex Red fluorescence; Q8TD30; also: potency is read from the fitted curve at half-maximal effect; nearly all actives have a fitted effect of over 60% in size
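Inhibition is scored from Amplex Red fluorescence generated when pyruvate oxidase and HRP act on pyruvate released by GPT2. Reactions contain 10ng/uL enzyme, 250uM a-KG and 2mM L-alanine and run 30 min at room temperature.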
SNCA expr inh = SNCA gene expression inhibition; AID 1671194; Potency, µM (series often up to 57.2 µM), for inactives: at the highest dose activity change, negative = inhibition, hits mostly inhibitors; actives 0.17% (n = 140,000); HEK-293 SNCA-luciferase knock-in, luminescence, 24 h;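 also: potency is read from the fitted curve at half-maximal effect; plate controls were DMSO cells for no effect and cell-free wells for full effect; nearly all actives have a fitted effect of over 45% in size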
IP6K1 inh = IP6K1 kinase inhibition | AID 1645851 | Q92551 | actives 0.81% (n = 140,000) | activity change, % (series mostly up to about 58 µM) | IP6K1 kinase, ADP-Glo luminescence, 2 h; stronger effect = lower value; in the data active = activity change below about -25%
Target sequence (Q92551 whole entry, looked up): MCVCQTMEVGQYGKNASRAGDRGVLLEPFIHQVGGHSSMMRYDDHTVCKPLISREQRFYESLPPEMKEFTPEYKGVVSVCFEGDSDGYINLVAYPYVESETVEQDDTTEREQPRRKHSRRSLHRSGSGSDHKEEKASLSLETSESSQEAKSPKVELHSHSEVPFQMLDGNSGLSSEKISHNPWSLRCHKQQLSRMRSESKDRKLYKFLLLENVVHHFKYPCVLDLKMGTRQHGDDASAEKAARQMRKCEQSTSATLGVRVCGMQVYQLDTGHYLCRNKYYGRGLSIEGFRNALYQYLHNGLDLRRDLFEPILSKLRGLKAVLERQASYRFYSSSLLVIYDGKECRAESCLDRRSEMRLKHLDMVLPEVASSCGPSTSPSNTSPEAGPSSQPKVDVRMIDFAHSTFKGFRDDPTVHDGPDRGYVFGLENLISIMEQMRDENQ
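ADP-Glo luminescence measures ADP made by human IP6K1 during a 2 h RT reaction with ATP/IP6 (mix at 1.3 mM/130 uM); top library doses 57.5 and 19.1 uM final.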
IP6K1 inh cnf = human IP6K1 inhibition, confirmatory; AID 1645852; recombinant IP6K1 kinase, ADP-Glo luminescence, 2 h; Potency, µM (titrated, usually from 49 µM), inactives show at the highest dose activity change, negative = inhibition, usual class: inhibitors; shares compounds with IP6K1 inh; actives 13% (n = 1,200); also: potency is read from the fitted curve at half-maximal effect; nearly all actives have a fitted effect of over 65% in size
Numbers without * were called inactive; i = inactive; ? = inconclusive; nt = no result given; [ ] = another dose, or the depositor's remark. Unless noted, calls follow the shape of the dose curve; as a rule, active = well fitted curve in the direction sought with a large enough effect; inconclusive = small, poorly fitted or top-dose-only effect, or another doubt; inactive = no such curve, though single readings can be large; an effect the other way counts as inactive or inconclusive. Unless noted, % is scaled to controls: 0 for no effect and ±100 for the full control effect.

SMILES | SNCA viab count | GPT2 inh | SNCA expr inh | IP6K1 inh | IP6K1 inh cnf
COc1ccc(N(CC(=O)NCc2ccc(C)cc2)S(=O)(=O)c2c(C)[nH]c(=O)[nH]c2=O)cc1 | 21.2% | nt | 90.6% | -25.4* | -11.7%
Cc1ccc(C)c(N2CCN(c3nc4c(S(=O)(=O)c5ccccc5)nnn4c4ccc(Cl)cc34)CC2)c1 | -4.4% | nt | 15.2% | 12.1 | nt
COc1cccc(CNC(=O)[C@@H]2C[C@@H](O)CN2C2CCN(C(=O)CC(C)C)CC2)c1 | 5.2% | 2.3% | -2.9% | -1.5 | nt
O=C(NCCc1ccc(F)cc1)C1CCCCN1Cc1ccc(-c2cccs2)cc1 (stereo unspecified) | 1.0% | -4.8% | ? | 5.7 | nt
Cc1ccc(C(=O)N2CCCC3(CNc4ccccc4[S+](=O)([O-])N3)C2)cc1 (stereo unspecified) | 5.4% | 0.7% | -2.3% | 12.0 | nt
CC(C)Cc1nn2c(=O)cc(COC(=O)c3ccccc3NC(=O)c3ccccc3)nc2s1 | 8.3% | nt | -17.5% | -27.6* | -6.0%
CCn1c(=O)c2c(cc(C)n2C)n(CC(=O)Nc2ccccc2C)c1=O | -14.1% | i | -14.4% | 12.6 | nt
CCCNC(=O)NC[C@@H]1C=C(C)[C@H](Cc2nc3ccc(C(=O)OC)cc3[nH]2)C[C@H]1C(C)C | -15.1% | 2.2% | -0.5% | 5.5 | nt
COc1ccc(S(=O)(=O)N2CCC(Oc3ncccc3C(=O)N3CCOCC3)C2)cc1 (stereo unspecified) | 12.4% | i | 0.0% | 13.3 | nt
COc1cccc(C2c3c(oc4ccc(C)cc4c3=O)C(=O)N2CCCN2CCOCC2)c1OC (stereo unspecified) | -3.4% | nt | -5.7% | -25.1* | -2.1%
Cn1c(=O)c2c(n3c4ccccc4nc13)NC(=O)CC2c1ccccc1F (stereo unspecified) | 3.8% | nt | 19.1% | -28.0* | -19.6%
CCN1C(=O)C2CC3(CCN(C(=O)CCc4c[nH]c5ccccc45)CC3)CN2C1=O (stereo unspecified) | -2.6% | i | 61.8% | -4.0 | nt
CCn1c2c(c(=O)n3ncc(C(=O)Nc4ccc(C(=O)OC)cc4)c13)CN(Cc1ccc(OC)cc1)CC2 | 4.1% | nt | -3.6% | -34.9* | -6.4%
CC(C)(C)c1cc(CC2(NCc3ccc(Cl)cc3)COC2)no1 | -16.4%[87.6 µM] | ? | -6.0%[87.6 µM] | -4.9 | nt
Cc1nn(-c2ccccc2)c2sc(C(=O)Nc3cccc(O)c3)cc12 | ? | nt | ? | -27.2* | ?
O=C(c1cccc2[nH]ccc12)N1CCC(n2cc(-c3nc(-c4ccccc4)no3)nn2)CC1 | -17.2% | 0.4% | 8.5% | 2.5 | nt
CC(C)(C)c1ccc(Cn2c(Cc3ccccc3)nc3ccccc32)cc1 | -12.5% | nt | ? | -15.6 | nt
C[C@@H]1CN(C(=O)Cn2ccc(=O)[nH]c2=O)C[C@@]1(O)C1CCC1 | 9.1% | i | 10.2% | 7.8 | nt
N#Cc1cccc(C(=O)N2CCN3CCS(=O)(=O)N(C4CC4)C(=O)C3C2)c1 (stereo unspecified) | 2.7% | -11.1% | 6.0% | 6.6 | nt
CC(C)CCC1=NC2(CCN(C(=O)CCN3CCCCC3=O)CC2)C(=O)N1 | -2.7% | -7.6%[11.5 µM] | -6.3% | -34.6* | -13.8%
CN(c1ccccc1)c1cc(=O)c2ccnc(-c3cncnc3)c2o1 | 8.9%[87.6 µM] | ? | -27.8%[87.6 µM] | -26.2* | 8.0%
CCc1cccc(CC)c1N(COC)C(=O)Cn1c(C)nc2ccccc21 | -25.9% | nt | ? | -33.0* | 13.3%
COc1cc(OC)cc(OCc2nc3c(n2Cc2ccccc2)C(=O)N(Cc2ccccc2C#N)CCN3)c1 | -17.1% | -28.7% | -29.7% | -8.8 | nt
O=C(O)c1cc(O)c2cccc(O)c2c1O[C@@H]1O[C@H](CO)[C@@H](O)[C@H](O)[C@H]1O | -4.1% | ? | nt | -37.0* | ?
Cn1nc(CN2CCOCC2)c2c1CCN(S(=O)(=O)c1ccccc1)C2 | -8.0% | i | 4.8% | 17.2 | nt
Cc1ccc(C(=O)Nc2noc3ccccc23)cc1 | -10.1% | -2.7% | nt | -55.3* | ?
CNC(=O)Nc1ccc(C2(C(=O)Nc3ccc4c(c3)CCC4)CCC2)cc1 | -0.3% | i | 14.4% | 12.2 | nt
COc1ccc(CNC(=O)c2cc(-c3ccc([S+](C)(=O)[O-])cc3)nc3c2cnn3C)cc1 | -3.6% | ? | -13.8% | 7.8 | nt
COCCNC(=O)c1ccc2nnc(Cc3ccco3)n2c1 | 4.5%[87.6 µM] | i | 2.7%[87.6 µM] | 1.4 | nt

Screening data (PubChem BioAssay)
